The values that follow come from PubChem BioAssay (Tox21).

Each structure is given as a SMILES string. Inconclusive results are not listed. Unmarked numbers belong to inactive results. Activity calls are given as the source filed them. Unless noted, calls come from the whole dose curve.

For assay [1], the target named is Peroxisome proliferator-activated receptor delta (Homo sapiens) (UniProt Q03181). As to the kind of experiment: qHTS assay to identify small molecule agonists of the peroxisome proliferator-activated receptor delta (PPARd) signaling pathway (AID 743212). Note: % is set by controls: 0 for no effect and ±100 for the full control effect. In a few lines:
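A PPARd-bla HEK293H line with beta-lactamase under an Upstream Activator Sequence is treated with compounds at 37 C. Substrate loading for 2 h at room temperature precedes the fluorescence measurement.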
(qHTS replaces the single test concentration by a dilution series.)

Assay [2] is described as follows: qHTS assay to identify small molecule antagonists of the peroxisome proliferator-activated receptor delta (PPARd) signaling pathway - cell viability counter screen (AID 743213; active = well fitted curve in the direction sought with a large enough effect in the repeat runs; an effect the other way counts as inactive or inconclusive; note: nearly all actives have a fitted effect of over 50% in size; note: potency is the fitted concentration of half-maximal effect). In a few lines: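 Viability counter-screen, qHTS format: PPARd-bla HEK293H, L165041 300 nM final, 17 h compound exposure at 37 C, CellTiter-Glo luminescence after 30 min RT.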
Assay [3] addresses Peroxisome proliferator-activated receptor delta (Homo sapiens) (UniProt Q03181). In words: qHTS assay to identify small molecule antagonists of the peroxisome proliferator-activated receptor delta (PPARd) signaling pathway (AID 743215; active = well fitted inhibition curve with a large enough effect in the signal ratio in the repeat runs, not every such curve was filed as active; the % refers to the signal ratio;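 note: cells stimulated with agonist L165041 at 300 nM final during compound exposure; series mostly up to about 62 µM; % is set by controls: 0 for no effect and ±100 for the full control effect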). In a few lines:
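Inhibition of L165041-driven (300 nM final) PPARd signaling is scored in HEK293H UAS-bla cells. Exposure lasts 17 h at 37 C; beta-lactamase activity is then read by FRET substrate fluorescence after 2 h at room temperature.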

Assay [4] can be described thus: qHTS assay to identify small molecule agonists of the farnesoid-X-receptor (FXR) signaling pathway - cell viability counter screen (AID 743218; active = well fitted curve in the direction sought with a large enough effect in the repeat runs; an effect the other way counts as inactive or inconclusive; note: % is set by controls: 0 for no effect and ±100 for the full control effect; nearly all actives have a fitted effect of over 45% in size). In a few lines: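 Cytotoxicity counter-screen run in parallel, same wells: FXR-UAS-bla HEK 293T cells dosed 16 h at 37 C, viability read by CellTiter-Glo luminescence after 30 min at room temperature.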
The nature of assay [5]: qHTS assay to identify small molecule antagonists of the farnesoid-X-receptor (FXR) signaling pathway - cell viability counter screen (AID 743221; active = well fitted cell-killing curve with a large enough effect in the repeat runs, not every such curve was filed as active; note: % is set by controls: 0 for no effect and ±100 for the full control effect; nearly all actives have a fitted effect of over 50% in size). In a few lines:
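Cytotoxicity counter screen run in the FXR-bla reporter wells: HEK 293T cells exposed to compound with 50 uM (final) chenodeoxycholic acid for 16 h, 37 C, then viability measured by CellTiter-Glo luminescence after 30 min, room temperature.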

Assay [6] is described as follows: qHTS assay to identify small molecule agonists of the vitamin D receptor (VDR) signaling pathway - cell viability counter screen (AID 743224; active = well fitted curve in the direction sought with a large enough effect in the repeat runs; an effect the other way counts as inactive or inconclusive; note: nearly all actives have a fitted effect of over 50% in size; note: potency is the fitted concentration of half-maximal effect). In a few lines:
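Viability is measured in the same wells as the VDR-bla reporter assay: after 16 h compound treatment and 2 h substrate loading, CellTiter-Glo is added and luminescence read 30 min later.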

Assay [7] in a line: qHTS assay to identify small molecule antagonists of the vitamin D receptor (VDR) signaling pathway - cell viability counter screen (AID 743225; active = well fitted curve in the direction sought with a large enough effect in the repeat runs; an effect the other way counts as inactive or inconclusive; note: % is set by controls: 0 for no effect and ±100 for the full control effect; nearly all actives have a fitted effect of over 50% in size). In a few lines: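 Cytotoxicity counter screen read by CellTiter-Glo luminescence (30 min, room temperature) in the same wells as the VDR-bla antagonist readout. HEK 293T VDR-UAS-bla cells had 16 h at 37C with compound and 3 nM (final) 1-alpha,25-dihydroxyvitamin D3, then 2 h with FRET substrate.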

A short description of assay [8]: qHTS assay to identify small molecule agonists of the NFkB signaling pathway (AID 1159509; active = well fitted curve in the direction sought with a large enough effect in the signal ratio in the repeat runs, not every such curve was filed as active; the % refers to the signal ratio; note: series mostly up to about 61 µM; % is set by controls: 0 for no effect and ±100 for the full control effect). In a few lines: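 NFkB-bla ME-180 cells carry a beta-lactamase reporter under an NF-kB response element. They were plated overnight, then exposed to compounds for 5 h at 37 C. Read-out is LiveBLAzer FRET after 1.5 hr at room temperature (405 nm excitation; 460/530 nm emission).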

Assay [9] in a line: qHTS assay to identify small molecule agonists of the NFkB signaling pathway - cell viability counter screen (AID 1159515). Note: series mostly up to about 61 µM; % is set by controls: 0 for no effect and ±100 for the full control effect; nearly all actives have a fitted effect of over 55% in size. In a few lines: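 Multiplexed viability readout: after the 5 hr compound exposure and 1.5 hr FRET substrate step, CellTiter-Glo reagent went into the same NFkB-bla ME-180 wells; ATP luminescence was measured after 30 min at room temperature.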
The nature of assay [10]: qHTS assay to identify small molecule agonists of the endoplasmic reticulum stress response signaling pathway (AID 1159516; active = well fitted activation curve with a large enough effect in the signal ratio in the repeat runs, not every such curve was filed as active; the % refers to the signal ratio; note: % is set by controls: 0 for no effect and ±100 for the full control effect). In a few lines: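 Tox21 10K library screened in quantitative HTS format on ESRE-bla HeLa cells, a beta-lactamase reporter under ER stress response element control; 5 hr treatment, FRET read.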
Assay [11] in a line: qHTS assay to identify small molecule agonists of the endoplasmic reticulum stress response signaling pathway - cell viability counter screen (AID 1159517). In a few lines: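 CellTiter-Glo was added to wells already read for beta-lactamase FRET, and luminescence was recorded 30 min later. Cells: ESRE-bla HeLa, 1,500 per well, compound exposure 5 hr at 37 C.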
The nature of assay [12]: qHTS assay to identify small molecule agonists of the AP-1 signaling pathway - cell viability counter screen (AID 1159525). Note: nearly all actives have a fitted effect of over 55% in size. In a few lines:
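ME-180 AP-1-bla, 2500 cells/well, Opti-MEM + 0.5% dialyzed FBS; overnight 37 °C; cpd 15-pt titration, 5 h 37 °C; CellTiter-Glo 30 min RT; luminescence read; normalised to TOAB and DMSO controls.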

Assay [13] deals with Retinoic acid receptor RXR-alpha (Homo sapiens) (UniProt P19793). In words: qHTS assay to identify small molecule agonists of the RXR signaling pathway (AID 1159527). Note: % is set by controls: 0 for no effect and ±100 for the full control effect; nearly all actives have a fitted effect of over 35% in size. In a few lines:
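Agonist-mode beta-lactamase reporter assay: HEK 293T RXR-alpha-UAS-bla cells treated 16 hr at 37 C with compounds, 9-cis retinoic acid as positive control. LiveBLAzer FRET substrate, 405 nm excitation, 460/530 nm emission.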

In assay [14] the target is Vitamin D3 receptor (Homo sapiens) (UniProt P11473). As to the kind of experiment: qHTS assay to identify small molecule agonists of the vitamin D receptor (VDR) signaling pathway (AID 743222). Note: % is set by controls: 0 for no effect and ±100 for the full control effect. In a few lines: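 Quantitative HTS agonist-mode screen: compounds in DMSO were pin-transferred onto VDR-bla cells and incubated 16 h at 37C, 5% CO2. Reporter activity was detected with LiveBLAzer B/G FRET substrate after 2 h at room temperature.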
Vitamin D3 receptor (Homo sapiens), sequence (P11473 whole entry, looked up): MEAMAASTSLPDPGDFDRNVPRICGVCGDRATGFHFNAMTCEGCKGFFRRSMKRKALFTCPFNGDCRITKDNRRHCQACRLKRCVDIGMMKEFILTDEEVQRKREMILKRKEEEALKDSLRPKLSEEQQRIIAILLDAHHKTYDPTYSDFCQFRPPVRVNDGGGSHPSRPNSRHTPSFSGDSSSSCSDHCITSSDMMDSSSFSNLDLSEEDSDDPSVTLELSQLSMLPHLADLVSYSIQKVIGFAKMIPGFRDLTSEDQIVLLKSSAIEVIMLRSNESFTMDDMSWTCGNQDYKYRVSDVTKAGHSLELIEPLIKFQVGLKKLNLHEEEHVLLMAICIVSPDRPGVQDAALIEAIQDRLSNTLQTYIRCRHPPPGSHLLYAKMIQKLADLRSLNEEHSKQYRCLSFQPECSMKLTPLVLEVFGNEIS

A short description of assay [15]: qHTS assay to identify small molecule agonists of the AP-1 signaling pathway (AID 1159526). Note: % is set by controls: 0 for no effect and ±100 for the full control effect.
The target in assay [16] is Bile acid receptor (Homo sapiens) (UniProt Q96RI1). In words: qHTS assay to identify small molecule antagonists of the farnesoid-X-receptor (FXR) signaling pathway (AID 743217; active = well fitted inhibition curve with a large enough effect in the signal ratio in the repeat runs, not every such curve was filed as active; the % refers to the signal ratio; note: potency is the fitted concentration of half-maximal effect). In a few lines:
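Antagonist mode against 50 uM (final) chenodeoxycholic acid stimulation in FXR-bla HEK 293T cells, 16 h at 37 °C. Inhibition detected as reduced beta-lactamase activity via LiveBLAzer B/G FRET fluorescence after 2 h at room temperature.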

Assay [17] has the same target. As to the kind of experiment: qHTS assay to identify small molecule agonists of the farnesoid-X-receptor (FXR) signaling pathway (AID 743220; active = well fitted activation curve with a large enough effect in the signal ratio in the repeat runs, not every such curve was filed as active; the % refers to the signal ratio; note: % is set by controls: 0 for no effect and ±100 for the full control effect). In a few lines:
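Beta-lactamase reporter under UAS control in GeneBLAzer FXR HEK 293T cells (5000/well) measured with LiveBLAzer FRET substrate after 2 h at room temperature. Compound exposure lasted 16 h at 37C.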

Assay [18] addresses Vitamin D3 receptor (Homo sapiens) (UniProt P11473). As to the kind of experiment: qHTS assay to identify small molecule antagonists of the vitamin D receptor (VDR) signaling pathway (AID 743223; active = well fitted inhibition curve with a large enough effect in the signal ratio in the repeat runs, not every such curve was filed as active; the % refers to the signal ratio; note: % is set by controls: 0 for no effect and ±100 for the full control effect). In a few lines: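 Antagonist mode: compound added to VDR-bla cells alongside agonist 1alpha,25-dihydroxyvitamin D3 (3 nM final), incubation 16 h at 37C. Read-out is LiveBLAzer FRET fluorescence, 2 h at room temperature.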

Assay [19] in a line: qHTS assay to identify small molecule antagonists of the retinoid-related orphan receptor gamma (ROR-gamma) signaling pathway - cell viability counter screen (AID 1159520; active = well fitted curve in the direction sought with a large enough effect in the repeat runs; an effect the other way counts as inactive or inconclusive). In a few lines: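 Tet-on ROR gamma CHO cells (1,000/well) were plated 4 hr, given compounds in DMSO for 2 hr at 37 C, then induced with 1 uM final doxycycline for 16 hr. Viability was read as ATP by CellTiter-Glo luminescence after 30 min.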

Assay [20] has as its target Nuclear receptor ROR-gamma (Homo sapiens) (UniProt P51449). In words: qHTS assay to identify small molecule antagonists of the retinoid-related orphan receptor gamma (ROR-gamma) signaling pathway (AID 1159521; active = well fitted curve in the direction sought with a large enough effect in the repeat runs; an effect the other way counts as inactive or inconclusive). In a few lines: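 Antagonist read-out: drop in luminescence (ONE-Glo) from an RORE-LUC reporter in CHO cells with doxycycline-inducible ROR-gamma; 2 hr compound pretreatment, 1 uM doxycycline, 16 hr incubation at 37 C.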

Retinoic acid receptor RXR-alpha (Homo sapiens), sequence (P19793 whole entry, looked up): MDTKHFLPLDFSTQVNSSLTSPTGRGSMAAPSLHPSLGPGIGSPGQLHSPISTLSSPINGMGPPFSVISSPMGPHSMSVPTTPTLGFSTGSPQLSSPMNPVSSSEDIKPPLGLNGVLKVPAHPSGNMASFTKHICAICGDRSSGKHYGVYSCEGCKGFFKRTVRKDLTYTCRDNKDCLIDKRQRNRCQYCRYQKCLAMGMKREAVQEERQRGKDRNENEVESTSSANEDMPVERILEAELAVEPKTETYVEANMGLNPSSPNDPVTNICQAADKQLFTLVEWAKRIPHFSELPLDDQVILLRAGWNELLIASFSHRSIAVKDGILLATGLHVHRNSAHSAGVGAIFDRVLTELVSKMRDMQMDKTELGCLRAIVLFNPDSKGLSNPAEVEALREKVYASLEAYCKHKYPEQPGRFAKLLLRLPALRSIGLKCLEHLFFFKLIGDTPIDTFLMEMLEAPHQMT
Peroxisome proliferator-activated receptor delta (Homo sapiens), sequence (Q03181 whole entry, looked up): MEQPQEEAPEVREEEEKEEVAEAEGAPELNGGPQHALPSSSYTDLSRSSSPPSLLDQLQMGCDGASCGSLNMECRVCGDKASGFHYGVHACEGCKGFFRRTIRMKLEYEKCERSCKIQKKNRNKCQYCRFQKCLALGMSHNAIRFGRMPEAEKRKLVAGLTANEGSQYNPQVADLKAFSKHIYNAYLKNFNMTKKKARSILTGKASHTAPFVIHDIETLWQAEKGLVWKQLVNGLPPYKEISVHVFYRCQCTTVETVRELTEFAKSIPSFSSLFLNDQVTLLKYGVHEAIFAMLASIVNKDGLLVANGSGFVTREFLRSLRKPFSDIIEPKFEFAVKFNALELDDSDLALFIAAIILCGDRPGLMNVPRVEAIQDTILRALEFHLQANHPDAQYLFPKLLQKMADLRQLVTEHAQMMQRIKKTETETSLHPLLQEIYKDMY
Bile acid receptor (Homo sapiens), sequence (Q96RI1 whole entry, looked up): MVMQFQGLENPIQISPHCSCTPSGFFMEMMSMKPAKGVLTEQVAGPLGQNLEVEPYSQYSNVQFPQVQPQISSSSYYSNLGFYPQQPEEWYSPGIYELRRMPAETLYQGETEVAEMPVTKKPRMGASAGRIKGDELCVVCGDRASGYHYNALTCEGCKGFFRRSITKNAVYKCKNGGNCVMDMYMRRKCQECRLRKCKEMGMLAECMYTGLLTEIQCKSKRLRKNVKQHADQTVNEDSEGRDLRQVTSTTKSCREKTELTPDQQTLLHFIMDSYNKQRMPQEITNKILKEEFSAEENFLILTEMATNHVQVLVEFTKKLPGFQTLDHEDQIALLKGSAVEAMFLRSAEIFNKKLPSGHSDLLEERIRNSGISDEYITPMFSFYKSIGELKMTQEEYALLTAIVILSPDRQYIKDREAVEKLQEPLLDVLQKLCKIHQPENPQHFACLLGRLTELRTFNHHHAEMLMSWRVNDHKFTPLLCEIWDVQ

With `COCC(O)CO` (stereo not given), the Potency entry in assay [1], in [2], in assay [3], in [4], in assay [5] and in assay [6] was “inactive” in each case. In addition, the Potency entry in [7] and in assay [13] was “inactive” throughout. The call in [8], in assay [9], in assay [10], in [11] and in assay [12] was inactive.

On to `CCOC(=O)OCC`, for which the Potency entry in assay [1], in [2], in [3], in assay [4], in assay [5] and in assay [6] was “inactive” throughout. In assay [7], the Potency result is “inactive”. Moreover, the outcome in assay [14], in assay [8], in [9], in [10], in assay [11] and in assay [12] was inactive. Also, the molecule was called inactive in [15].

As for `O=C(O)c1c(O)c(-c2ccccc2)nc2ccccc12`, the Potency result in assay [2], in assay [17], in assay [5], in [6] and in assay [7] was “inactive” in each case. Also, in assay [16], the Potency is 16.8 µM (active). Also, the call in assay [14], in assay [18], in [8], in assay [9], in [10] and in [11] was inactive. In addition, the molecule was called inactive in assay [12] and in assay [15].

With `CNCCCC1c2ccccc2C=Cc2ccccc21`, the Potency is 23.7 µM (active) in [2] and 29.8 µM (active) in [6]. Further, the molecule was called inactive in [18], in assay [8], in assay [9], in assay [10], in [11] and in assay [12]. In [15], the molecule was called inactive.

With `C=CC(=C)CCCC(C)(C)OC(C)=O`, the Potency entry in assay [1], in assay [2], in assay [3], in [4], in assay [5] and in [6] was “inactive” throughout. Besides, the Potency result in assay [19], in [20] and in [13] was “inactive” each time. The call in assay [14], in assay [8], in assay [9], in [10], in assay [12] and in [15] was inactive.

As for `CO[C@H]1O[C@H](CO)[C@@H](O)[C@H](O)[C@H]1O`, the Potency result in assay [2], in assay [3], in assay [16], in [4], in assay [17] and in assay [5] was “inactive” in each case. In addition, the Potency entry in [6], in [7], in [19], in assay [20] and in assay [13] was “inactive” each time. The molecule was called inactive in assay [14], in [18], in assay [8], in assay [9], in assay [10] and in assay [12]. Further, the outcome in assay [15] was inactive.

On to `COc1cc2[nH]c(=O)[nH]c(=O)c2cc1OC`, for which the Potency entry in assay [1], in [2], in assay [3], in assay [4], in assay [5] and in [6] was “inactive” throughout. The Potency result in [7], in assay [19], in assay [20] and in [13] was “inactive” throughout. Further, the result in assay [14], in assay [18], in assay [8], in assay [9], in [10] and in assay [12] was inactive. In assay [15], the call was inactive.

Take `CC(=O)[C@H]1CC[C@H]2[C@@H]3C=CC4=CC(=O)CC[C@@]4(C)[C@@H]3CC[C@]12C`: the Potency result in assay [2], in assay [17], in assay [5], in assay [6] and in [7] was “inactive” in each case. The outcome in assay [8], in assay [9], in [10], in assay [11], in assay [12] and in [15] was inactive.

Regarding `C=CCCCCCCCCCCCCCCCC`, the activation in assay [1] was -3.43% [at 5.95 µM]; in assay [17] it was -1.74% [at 5.95 µM]; in assay [14] it was -0.178% [at 6.01 µM]; in assay [8] it was 0.162% [at 6.95 µM]; in assay [10], 3.12% [at 6.95 µM]; in assay [15], -4.53% [at 6.97 µM]. Besides, the activation in [13] was 0.376% [at 6.98 µM]. For the same molecule, the viability change, negative = cytotoxic is 13.3% [at 6.26 µM] in [2], 4.85% [at 5.95 µM] in assay [4], 8.8% [at 6.95 µM] in assay [7] and 4.34% [at 6.97 µM] in assay [12]. Also, the ratio activity, negative = inhibition in assay [3] was -0.434% [at 6.26 µM]. Moreover, the results for the activity change, negative = inhibition in [16], in assay [18] and in assay [20] were -5.71% [at 5.95 µM], 7.35% [at 6.95 µM] and 11.3% [at 8.39 µM], respectively. Moreover, the activity change, negative = cytotoxicity is -0.119% [at 5.95 µM] in assay [5] and 7.44% [at 5.95 µM] in assay [6]. In addition, the activity, negative = cytotoxic in assay [9] was -0.437% [at 6.95 µM]. Also, the activity, negative = cytotoxicity in assay [19] is 6.9% [at 8.39 µM].
